Some of the results follow. No count for the full screen is at hand.
B1: HC1313 (peptide)
chain: CADYEPPVVHAGNASASA
B2: FS-2271 (peptide)
chain: CARKKRVHFHAGNASASA
B3: FS-43 (peptide)
chain: CAKKSRKSRPAGNASASA
B4: FS-676 (peptide)
chain: CAKKSRAERKAGNASASA
B5: FS-2968 (peptide)
chain: CARKKRSGRHAGNASASA
B6: FS-1635 (peptide)
chain: CAKKSRSGRHAGNASASA
B7: HC556 (peptide)
chain: CAYGMWPLLLAGNASASA
B8: HC1915 (peptide)
chain: CATTPCSGHWAGNASASA
B9: HC796 (peptide)
chain: CAAHGIDPNIAGNASASA
B10: HC72 (peptide)
chain: CATTPCDGSWAGNASASA
B11: HC1725 (peptide)
chain: CAMEECSLHLAGNASASA
B12: FS-814 (peptide)
chain: CAKQLRLKRDAGNASASA
B13: FS-680 (peptide)
chain: CAKRSHLKRDAGNASASA
B14: FS-715 (peptide)
chain: CARYGRCKRDAGNASASA
B15: FS-2911 (peptide)
chain: CAREGRSKALAGNASASA
B16: FS-3134 (peptide)
chain: CARYGRFLQPAGNASASA
B17: FS-1256 (peptide)
chain: CAREGRLKRDAGNASASA
B18: HC2496 (peptide)
chain: CASGPCSAHLAGNASASA
B19: CS10 (peptide)
chain: CAADAVDGAGAGNASASA
B20: HC430 (peptide)
chain: CALNNTRPPLAGNASASA
B21: HC723 (peptide)
chain: CACGSSDLYLAGNASASA
B22: HC1890 (peptide)
chain: CATTPCSVSWAGNASASA
B23: HC1208 (peptide)
chain: CAQVGDFHYVAGNASASA
B24: FS-593 (peptide)
chain: CAGPIRLKRDAGNASASA
B25: FS-1567 (peptide)
chain: CARVERFKRDAGNASASA
B26: FS-1349 (peptide)
chain: CAKQHRLKRYAGNASASA
B27: HC1051 (peptide)
chain: CALPGNPAIAAGNASASA
B28: HC412 (peptide)
chain: CACGPVYCFTAGNASASA

Target: furin, P09958
Sequence (P09958 whole entry): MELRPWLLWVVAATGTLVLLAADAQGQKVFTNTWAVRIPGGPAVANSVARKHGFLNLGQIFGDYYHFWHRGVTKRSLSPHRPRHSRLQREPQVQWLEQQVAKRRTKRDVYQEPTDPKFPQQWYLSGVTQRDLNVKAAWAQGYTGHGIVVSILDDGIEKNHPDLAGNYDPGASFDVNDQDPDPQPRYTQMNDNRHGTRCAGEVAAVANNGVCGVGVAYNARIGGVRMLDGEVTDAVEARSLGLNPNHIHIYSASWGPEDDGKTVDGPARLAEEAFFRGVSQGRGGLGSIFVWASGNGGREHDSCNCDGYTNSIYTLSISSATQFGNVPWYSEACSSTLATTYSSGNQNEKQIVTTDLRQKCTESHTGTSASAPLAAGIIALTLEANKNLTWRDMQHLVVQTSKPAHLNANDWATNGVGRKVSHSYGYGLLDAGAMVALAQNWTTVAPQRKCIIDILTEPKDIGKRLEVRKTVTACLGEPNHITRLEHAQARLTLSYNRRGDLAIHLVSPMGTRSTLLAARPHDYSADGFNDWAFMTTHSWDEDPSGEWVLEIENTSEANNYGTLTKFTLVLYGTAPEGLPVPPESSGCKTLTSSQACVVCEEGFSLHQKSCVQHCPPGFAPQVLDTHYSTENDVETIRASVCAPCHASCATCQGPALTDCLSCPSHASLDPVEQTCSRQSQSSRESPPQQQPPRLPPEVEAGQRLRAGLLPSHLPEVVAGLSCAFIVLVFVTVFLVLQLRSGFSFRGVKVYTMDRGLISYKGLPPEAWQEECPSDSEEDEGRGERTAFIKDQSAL
Assay: furin cleavage Z-score vs untreated control; higher = more cleavage, active = 3.5 or more, inactive = 1 or less, 8 variable residues between constant flanks
How it was run: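 Peptides 8 residues long, fused to a cDNA oligonucleotide, were fixed to magnetic beads by the N-terminus and exposed to purified furin. The 0.01 ml reactions contained 50 mM HEPES pH 7.5 with CaCl2 and NaCl at 1:10 enzyme:substrate and ran 7.5, 15 or 30 min. For the cleavage Z-score, log counts of sequenced released DNA were compared with furin-free reactions, lowess-adjusted and scaled by median absolute deviation.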

Row | Sequence | furin cleavage Z-score (7.5 min) | furin cleavage Z-score (15 min) | furin cleavage Z-score (30 min)
1 | B1 | -0.331 (inactive) | -1.03 (inactive) | 0.818 (inactive)
2 | B2 | -0.215 (inactive) | -0.15 (inactive) | 0.343 (inactive)
3 | B3 | -1.56 (inactive) | -0.706 (inactive) | -1.33 (inactive)
4 | B4 | -0.262 (inactive) | -0.389 (inactive) | 0.536 (inactive)
5 | B5 | 8.42 (active) | 11.9 (active) | 8.64 (active)
6 | B6 | 1.49 | 3.83 (active) | 4.08 (active)
7 | B7 | 1.73 | 0.0218 (inactive) | -0.323 (inactive)
8 | B8 | -0.316 (inactive) | 1.87 | 0.16 (inactive)
9 | B9 | -0.768 (inactive) | -0.681 (inactive) | 0.0731 (inactive)
10 | B10 | 0.037 (inactive) | 1.11 | 0.507 (inactive)
11 | B11 | -0.0304 (inactive) | 0.668 (inactive) | 0.792 (inactive)
12 | B12 | 15 (active) | 13.5 (active) | 10.4 (active)
13 | B13 | 6.24 (active) | 7.72 (active) | 6.62 (active)
14 | B14 | 15.2 (active) | 15.5 (active) | 11.9 (active)
15 | B15 | 0.205 (inactive) | 2.53 | 0.493 (inactive)
16 | B16 | 0.584 (inactive) | 1.53 | 0.786 (inactive)
17 | B17 | 11.7 (active) | 13 (active) | 11 (active)
18 | B18 | -0.802 (inactive) | 0.24 (inactive) | 0.168 (inactive)
19 | B19 | 0.632 (inactive) | -1.19 (inactive) | 1.15
20 | B20 | 2.07 | 0.471 (inactive) | 1.95
21 | B21 | -2.29 (inactive) | -1.54 (inactive) | -0.552 (inactive)
22 | B22 | -0.725 (inactive) | -1.82 (inactive) | -0.963 (inactive)
23 | B23 | -1.01 (inactive) | 0.348 (inactive) | -0.0115 (inactive)
24 | B24 | 15 (active) | 15.3 (active) | 10.9 (active)
25 | B25 | 12.4 (active) | 11.1 (active) | 8.4 (active)
26 | B26 | 11.1 (active) | 11.6 (active) | 10 (active)
27 | B27 | 0.0659 (inactive) | -0.342 (inactive) | -0.64 (inactive)
28 | B28 | 0.624 (inactive) | 0.0869 (inactive) | -0.506 (inactive)

— the supplement of paper PMC3545927
